According to PubChem BioAssay AID1159580 (chemical genetic matrix, 2015):
The campaign covered roughly 5,500 compounds. About 2,000 (36%) were called active. Roughly 18% stayed inconclusive and do not appear here. No stated cut-off is given here; in the data, active means normalized growth mostly below about 0.91 (no sharp cut-off); inconclusive means no clear call, values can overlap the other calls; inactive means mostly above about 0.92. The list shows a part of the results.

Assay: chemical genetic growth profiling, strain panel (AID 1159580);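 further: tested at 20 µM; growth read once vehicle control cultures reached saturation at 30 °C; 1 = growth at the plate median or of vehicle wells; lower values mean less growth of the strain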
Settings: growth OD

Measured: normalized growth

CCN1CCN(C(=O)NC(C(=O)N[C@@H]2C(=O)N3[C@@H]2SC(C)(C)[C@@H]3C(=O)O)c2ccccc2)C(=O)C1=O (some centres not stated)
inactive: S. cerevisiae deletion strains, locus YJR075W, strain HOC1, active compounds read low 1.01 | S. cerevisiae deletion strains, locus YKL009W, strain mrt4, active compounds read low 1.02 | S. cerevisiae deletion strains, locus YKL068W, active compounds read low 1 | S. cerevisiae deletion strains, locus YKL085W, strain MDH1 (second series), active compounds read low 0.998 | S. cerevisiae deletion strains, locus YKL085W, strain MDH1, active compounds read low 0.998 | S. cerevisiae deletion strains, locus YKL160W, strain elf1, active compounds read low 0.985 | S. cerevisiae deletion strains, locus YKL190W, strain CNB1, active compounds read low 1.01 | S. cerevisiae deletion strains, locus YKR001C, strain vps1, active compounds read low 1.01 | S. cerevisiae deletion strains, locus YKR026C, strain gcn3, active compounds read low 0.996 | S. cerevisiae deletion strains, locus YKR091W, strain srl3, active compounds read low 1 | S. cerevisiae deletion strains, locus YLL001W, strain dnm1, active compounds read low 0.979 | S. cerevisiae deletion strains, locus YLL026W, active compounds read low 1.01 | S. cerevisiae deletion strains, locus YLL041C, strain sdh2, active compounds read low 0.997 | S. cerevisiae deletion strains, locus YLR027C, strain aat2, active compounds read low 0.998 | S. cerevisiae deletion strains, locus YLR039C, strain RIC1, active compounds read low 0.991 | S. cerevisiae deletion strains, locus YLR058C, strain SHM2, active compounds read low 1.02 | S. cerevisiae deletion strains, locus YLR102C, strain apc9, active compounds read low 1 | S. cerevisiae deletion strains, locus YLR113W, strain HOG1, active compounds read low 0.987 | S. cerevisiae deletion strains, locus YLR221C, strain rsa3, active compounds read low 1 | S. cerevisiae deletion strains, locus YLR258W, strain gsy2, active compounds read low 1 | S. cerevisiae deletion strains, locus YLR262C, strain YPT6 (second series), active compounds read low 0.983 | S. cerevisiae deletion strains, locus YLR262C, strain YPT6, active compounds read low 0.993 | S. cerevisiae deletion strains, locus YLR268W, strain sec22, active compounds read low 1.02 | S. cerevisiae deletion strains, locus YLR320W, strain mms22, active compounds read low 0.978 | S. cerevisiae deletion strains, locus YLR330W, strain CHS5, active compounds read low 1.01 | S. cerevisiae deletion strains, locus YLR342W, strain FKS1 (second series), active compounds read low 1.03 | S. cerevisiae deletion strains, locus YLR342W, strain FKS1, active compounds read low 0.991 | S. cerevisiae deletion strains, locus YLR357W, strain rsc2, active compounds read low 0.957 | S. cerevisiae deletion strains, locus YLR370C, strain arc18, active compounds read low 1.01 | S. cerevisiae deletion strains, locus YLR371W, strain rom2, active compounds read low 1.01 | S. cerevisiae deletion strains, locus YLR384C, strain iki3, active compounds read low 0.992 | S. cerevisiae deletion strains, locus YLR418C, strain cdc73, active compounds read low 1 | S. cerevisiae deletion strains, locus YML016C, strain PPZ1, active compounds read low 1.01 | S. cerevisiae deletion strains, locus YML032C, strain rad52, active compounds read low 1.01 | S. cerevisiae deletion strains, locus YML120C, strain ndi1, active compounds read low 1.01 | S. cerevisiae deletion strains, locus YML124C, strain tub3, active compounds read low 1.01 | S. cerevisiae deletion strains, locus YMR058W, strain fet3, active compounds read low 1 | S. cerevisiae deletion strains, locus YMR078C, strain ctf18, active compounds read low 1 | S. cerevisiae deletion strains, locus YMR125W, strain sto1, active compounds read low 0.988 | S. cerevisiae deletion strains, locus YMR129W, active compounds read low 1 | S. cerevisiae deletion strains, locus YMR205C, strain PFK2, active compounds read low 1.01 | S. cerevisiae deletion strains, locus YMR223W, strain ubp8, active compounds read low 1.01 | S. cerevisiae deletion strains, locus YMR231W, strain pep5, active compounds read low 0.989 | S. cerevisiae deletion strains, locus YMR263W, strain SAP30, active compounds read low 1.01 | S. cerevisiae deletion strains, locus YMR307W, strain GAS1, active compounds read low 0.931 | S. cerevisiae deletion strains, locus YNL067W, strain RPL9B, active compounds read low 1.01 | S. cerevisiae deletion strains, locus YNL071W, strain lat1, active compounds read low 0.999 | S. cerevisiae deletion strains, locus YNL128W, strain TEP1, active compounds read low 1.01 | S. cerevisiae deletion strains, locus YNL153C, strain GIM3, active compounds read low 1.01 | S. cerevisiae deletion strains, locus YNL183C, strain NPR1, active compounds read low 0.967 | S. cerevisiae deletion strains, locus YNL209W, strain ssb2, active compounds read low 1 | S. cerevisiae deletion strains, locus YNL233W, strain BNI4, active compounds read low 0.995 | S. cerevisiae deletion strains, locus YNL248C, strain rpa49, active compounds read low 0.996 | S. cerevisiae deletion strains, locus YNL250W, strain rad50, active compounds read low 1.01 | S. cerevisiae deletion strains, locus YNL271C, strain bni1, active compounds read low 1.01 | S. cerevisiae deletion strains, locus YNL298W, strain CLA4, active compounds read low 1.01 | S. cerevisiae deletion strains, locus YNL307C, strain MCK1, active compounds read low 1.01 | S. cerevisiae deletion strains, locus YNL322C, strain KRE1 (second series), active compounds read low 1 | S. cerevisiae deletion strains, locus YNL322C, strain KRE1, active compounds read low 1 | S. cerevisiae deletion strains, locus YNR049C, strain mso1, active compounds read low 0.993 | S. cerevisiae deletion strains, locus YNR052C, strain pop2, active compounds read low 1.01 | S. cerevisiae deletion strains, locus YOL006C, strain TOP1, active compounds read low 1.02 | S. cerevisiae deletion strains, locus YOL012C, strain htz1 1.52 | S. cerevisiae deletion strains, locus YOL147C, strain pex11, active compounds read low 1 | S. cerevisiae deletion strains, locus YOR001W, strain rrp6, active compounds read low 0.987 | S. cerevisiae deletion strains, locus YOR061W, strain CKA2, active compounds read low 1.01 | S. cerevisiae deletion strains, locus YOR069W, strain VPS5, active compounds read low 1.01 | S. cerevisiae deletion strains, locus YOR070C, strain gyp1, active compounds read low 1 | S. cerevisiae deletion strains, locus YOR080W, strain dia2, active compounds read low 0.997 | S. cerevisiae deletion strains, locus YOR083W, strain WHI5, active compounds read low 0.976 | S. cerevisiae deletion strains, locus YOR106W, strain vam3, active compounds read low 0.984 | S. cerevisiae deletion strains, locus YOR136W, strain idh2, active compounds read low 1.01 | S. cerevisiae deletion strains, locus YOR144C, strain elg1, active compounds read low 1.01 | S. cerevisiae deletion strains, locus YOR184W, strain ser1, active compounds read low 1.02 | S. cerevisiae deletion strains, locus YOR231W, strain MKK1, active compounds read low 0.985 | S. cerevisiae deletion strains, locus YOR265W, strain rbl2, active compounds read low 1 | S. cerevisiae deletion strains, locus YOR270C, strain vph1, active compounds read low 1.01 | S. cerevisiae deletion strains, locus YOR290C, strain snf2, active compounds read low 1.01 | S. cerevisiae deletion strains, locus YOR316C, strain cot1, active compounds read low 1.01 | S. cerevisiae deletion strains, locus YPL051W, strain arl3, active compounds read low 0.983 | S. cerevisiae deletion strains, locus YPL055C, strain LGE1, active compounds read low 1.01 | S. cerevisiae deletion strains, locus YPL078C, strain atp4, active compounds read low 0.976 | S. cerevisiae deletion strains, locus YPL106C, strain sse1, active compounds read low 1.02 | S. cerevisiae deletion strains, locus YPL240C, strain hsp82, active compounds read low 0.988 | S. cerevisiae deletion strains, locus YPL241C, strain CIN2, active compounds read low 1 | S. cerevisiae deletion strains, locus YPL256C, strain CLN2, active compounds read low 0.962 | S. cerevisiae deletion strains, locus YPR119W, strain clb2, active compounds read low 1.02 | S. cerevisiae deletion strains, locus YPR141C, strain kar3, active compounds read low 1.02 | S. cerevisiae deletion strains, locus YPR163C, strain tif3, active compounds read low 1.02 | S. cerevisiae deletion strains, locus YPR167C, strain met16, active compounds read low 1.02 | S. cerevisiae deletion strains, strain wtn01, active compounds read low 1.04 | S. cerevisiae strains, strain wild type, active compounds read low 1.01
